Test results from PubChem BioAssay (EPA / NIEHS).
Results filed as inconclusive are left out. Active and inactive are the calls of the source. The calls were made as follows: active = hit-call score of the fitted dose curve at least 0.9, where 1 is the maximum; inconclusive = response in the unintended direction; inactive = score below 0.9.

Legend:
[1] = TOX21_p53_BLA_p2_viability: Viability Assessment in the Tox21 HCT-116 p53 Agonism Beta-lactamase Assay, Phase 2 (AID 2283591);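 also: compound exposure lasted 16 h at 37 °C; actives lower the ATP signal meaning cytotoxicity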
In short: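 Cytotoxicity readout: CellTiter-Glo ATP luminescence, 30 min at room temperature, after the beta-lactamase read. Cells were HCT116 exposed 16 h at 37C to compounds pin-transferred at 217-fold dilution from DMSO stocks.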

[2] = target: Cellular tumor antigen p53 (Homo sapiens) (UniProt P04637); assay: TOX21_p53_BLA_p2_ratio: Tox21 HCT-116 p53 Agonism Beta-lactamase Assay, Ratio, Phase 2 (AID 2283592)
Cellular tumor antigen p53 (Homo sapiens), sequence (P04637 whole entry, looked up): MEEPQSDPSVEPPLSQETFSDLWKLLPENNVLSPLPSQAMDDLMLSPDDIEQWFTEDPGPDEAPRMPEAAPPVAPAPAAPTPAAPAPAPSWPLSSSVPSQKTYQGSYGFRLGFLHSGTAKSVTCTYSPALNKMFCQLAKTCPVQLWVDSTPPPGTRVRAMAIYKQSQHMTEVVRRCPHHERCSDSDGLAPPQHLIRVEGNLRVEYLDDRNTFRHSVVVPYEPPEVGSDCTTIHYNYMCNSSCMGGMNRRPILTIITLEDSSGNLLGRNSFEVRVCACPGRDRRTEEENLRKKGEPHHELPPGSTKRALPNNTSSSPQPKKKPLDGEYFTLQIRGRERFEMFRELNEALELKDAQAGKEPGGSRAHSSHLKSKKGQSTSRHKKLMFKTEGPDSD
In short: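 Gain-of-signal p53 agonism was scored from the beta-lactamase FRET ratio (460/530 nm, 405 nm excitation) in HCT116 cells treated 16 h at 37C, 5% CO2, with DMSO serving as negative control and baseline.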

[3] = TOX21_p53_BLA_p3_viability: Viability Assessment in the Tox21 HCT-116 p53 Agonism Beta-lactamase Assay, Phase 3 (AID 2283593);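 also: cells exposed to compound for 16 h before reading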
In short: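 Cellular ATP was quantified by CellTiter-Glo luminescence, read after 30 min at room temperature. Beforehand, HCT116 cells (4000/well) received compound 5 h post-seeding, 217-fold diluted from DMSO, then incubated 16 h at 37C.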

[4] = TOX21_p53_BLA_p4_viability: Viability Assessment in the Tox21 HCT-116 p53 Agonism Beta-lactamase Assay, Phase 4 (AID 2283597);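 also: hits lower the luminescence signal meaning cytotoxicity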
In short: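 Following a 16 h exposure at 37C, the treated HCT116 wells were first read for the FRET ratio. They were then lysed with CellTiter-Glo, and ATP luminescence was recorded after 30 min at room temperature.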

[5] = target: Cellular tumor antigen p53 (Homo sapiens) (UniProt P04637); assay: TOX21_p53_BLA_p5_ratio: Tox21 HCT-116 p53 Agonism Beta-lactamase Assay, Ratio, Phase 5 (AID 2283599)
In short: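 Beta-lactamase reporter ratio (blue 460 nm over green 530 nm, 405 nm excitation) after 2 h CCF4-AM loading, in HCT-116 cells exposed 16 h at 37 C to compounds pinned at 217-fold dilution. Increases relative to DMSO baseline scored.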

[6] = TOX21_p53_BLA_p5_viability: Viability Assessment in the Tox21 HCT-116 p53 Agonism Beta-lactamase Assay, Phase 5 (AID 2283600)
In short: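 After the 460/530 nm beta-lactamase measurement, the wells received an ATP-detection luciferase reagent; signal was read 30 min later at RT. Compound treatment lasted 16 h on cells pre-incubated 5 h post-seeding.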

[7] = target: Cellular tumor antigen p53 (Homo sapiens) (UniProt P04637); assay: TOX21_p53_BLA_p4_ratio: Tox21 HCT-116 p53 Agonism Beta-lactamase Assay, Ratio, Phase 4 (AID 2283601)
In short: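 Signal is the blue/green (460nm/530nm) ratio of cleaved versus uncleaved CCF4-AM substrate, read after 2 h substrate loading. Cells were HCT116 carrying the p53-responsive beta-lactamase reporter, dosed 16 h at 37C, 5% CO2; CellTiter-Glo measured in parallel.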

Structure (SMILES) | outcome [1] | outcome [2] | outcome [3] | outcome [4] | outcome [5] | outcome [6] | outcome [7] | AC50 [3]
CC1(C)C2CC[C@]3(C)[C@H](C(=O)C=C4[C@@H]5C[C@@](C)(C(=O)O)CC[C@]5(C)CC[C@]43C)[C@@]2(C)CC[C@@H]1O[C@H]1O[C@H](C(=O)O)[C@@H](O)[C@H](O)[C@H]1O[C@@H]1O[C@H](C(=O)O)[C@@H](O)[C@H](O)[C@H]1O (some centres undefined) | inactive | inactive | inactive | inactive |  |  |  | 
CCOc1ccc(N=C(C)Nc2ccc(OCC)cc2)cc1 | inactive | inactive | inactive | inactive | inactive | inactive |  | 
OCC1O[C@@H](O[C@@H]2C(CO)OC(O)C(O)C2O)C(O)C(O)C1O (some centres undefined) | inactive | inactive | inactive | inactive | inactive | inactive |  | 
CCCCCC1Nc2cc(C(F)(F)F)c(S(N)(=O)=O)cc2S(=O)(=O)N1 (centres undefined) | inactive | inactive | inactive | inactive | inactive | inactive |  | 
Cc1c(O)c(=O)ccn1C | inactive | inactive | inactive | inactive | inactive | inactive | inactive | 
CCCCCCCCCCC(=O)O | inactive | inactive | inactive | inactive | inactive | inactive |  | 
CC(C)OC(=O)C(C)N(C(=O)c1ccccc1)c1ccc(F)c(Cl)c1 (centres undefined) | inactive | inactive | inactive | inactive | inactive | inactive | inactive | 
O=C(CCN1CCN2CCCC2C1)N1c2ccccc2Sc2ccc(Cl)cc21 (centres undefined) | inactive | inactive | inactive | inactive |  |  |  | 
C=CCN1C[C@H](C(=O)N(CCCN(C)C)C(=O)NCC)C[C@@H]2c3cccc4[nH]cc(c34)C[C@H]21 | inactive | inactive | inactive | inactive | inactive | inactive | inactive | 
COc1cc(C)c(Cc2cnc(N)nc2N)cc1OC | inactive | inactive | inactive | inactive | inactive |  |  | 
C[C@H]1C[C@H]2[C@@H]3CCC4=CC(=O)C=C[C@]4(C)[C@@]3(F)[C@@H](O)C[C@]2(C)[C@@]1(O)C(=O)CCl | inactive | inactive | inactive | inactive |  |  |  | 
CC(C)OCC1CO1 (centres undefined) | inactive | inactive | inactive | inactive | inactive |  |  | 
OCCN1CCN(CC/C=C2/c3ccccc3Sc3ccc(Cl)cc32)CC1 | inactive | inactive | inactive | inactive |  |  |  | 
O=c1[nH]cnc2[nH]cc(CN3CCCCC3)c12 | inactive | inactive | inactive | inactive | inactive | inactive |  | 
O=C(O)Cc1cccc(-c2cc(CCCCCCc3ccc(O[C@H]4O[C@H](CO)[C@@H](O)[C@H](O)[C@@H]4O)c(-c4cccc(CC(=O)O)c4)c3)ccc2O[C@H]2O[C@H](CO)[C@@H](O)[C@H](O)[C@@H]2O)c1 | inactive | inactive | inactive | inactive | inactive | inactive |  | 
COc1cc(Br)c(C[N+]2(CCOCCC3CCC4CC3C4(C)C)CCOCC2)cc1OC (centres undefined) | inactive | inactive | inactive | inactive | inactive | inactive |  | 
C[C@]12C=CC(=O)N[C@@H]1CC[C@@H]1[C@@H]2CC[C@]2(C)[C@@H](C(=O)Nc3cc(C(F)(F)F)ccc3C(F)(F)F)CC[C@@H]12 | inactive | inactive |  | inactive | inactive | inactive | inactive | 7.37 µM (active)
C=C(C)C(=O)OCCN(CC)CC | inactive | inactive | inactive | inactive | inactive |  |  | 
CC(C)(COP(=O)(O)OP(=O)(O)OC[C@H]1O[C@@H](n2cnc3c(N)ncnc32)[C@H](O)[C@@H]1OP(=O)(O)O)C(O)C(=O)NCCC(=O)NCCS (some centres undefined) | inactive | inactive | inactive | inactive | inactive | inactive |  | 
CC(=O)NO | inactive | inactive | inactive | inactive | inactive | inactive | inactive | 
O=C(CCCCC(=O)Nc1c(I)cc(I)c(C(=O)O)c1I)Nc1c(I)cc(I)c(C(=O)O)c1I | inactive | inactive | inactive | inactive | inactive |  |  | 
C=CCOc1c(Br)cc(C(C)(C)c2cc(Br)c(OCC=C)c(Br)c2)cc1Br | inactive | inactive | inactive | inactive | inactive | inactive |  | 
CCOC(=O)[C@H](CCc1ccccc1)N[C@@H](C)C(=O)N1CCC[C@H]1C(=O)O | inactive | inactive | inactive | inactive | inactive | inactive |  | 
CC1(C)C(=O)C(C)(C)C1=O | inactive | inactive | inactive | inactive | inactive | inactive |  | 
Clc1ccc2c(c1)CCc1cccnc1C2=C1CCNCC1 | inactive | inactive | inactive | inactive | inactive | inactive | inactive | 
O=C1CCC(=O)O1 | inactive | inactive | inactive | inactive | inactive |  |  | 
